Test results published in PubChem BioAssay (NCI).
The panel holds about 79,000 compounds, 15% with a hit somewhere; the sample as a whole holds those more often. A number with no mark means an inactive call. Activity calls are given as the source filed them. Cut-off read from the data, not from the text of the source: active = growth inhibition above about 70%; inactive = the rest.

Key:
[1] = NCI Yeast Anticancer Drug Screen. Data for the rad52 strain (AID 147);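 note: 0% = growth of vehicle-treated control cultures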; conditions: S. cerevisiae rad52 mutant growth inhibition, hits give high values
In short: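 Inhibition of yeast growth, referenced to vehicle controls, was the measured output for a strain with defective DNA damage repair.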

[2] = NCI Yeast Anticancer Drug Screen. Data for the wt1 strain (AID 149);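 note: 0% = growth of vehicle-treated wt1 cultures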; conditions: S. cerevisiae wt1 strain (SPY 50644) growth inhibition, hits give high values
In short: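 Each compound is tested on wt1 yeast and the loss of growth versus vehicle gives the inhibition value.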

[3] = NCI Yeast Anticancer Drug Screen. Data for the mgt1 strain (AID 153); conditions: S. cerevisiae mgt1 mutant growth inhibition, hits give high values
In short: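 In the mgt1 strain, test compounds were added and growth inhibition was determined relative to vehicle-treated controls.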

[4] = NCI Yeast Anticancer Drug Screen. Data for the rad50 strain (AID 155);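 note: 0% = growth of vehicle-only cultures of the same strain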; conditions: S. cerevisiae rad50 strain growth inhibition, hits give high values
In short: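 Vehicle-treated cultures provide the reference for the growth inhibition reported for compound-exposed, repair-deficient yeast.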

[5] = NCI Yeast Anticancer Drug Screen. Data for the mec2-1 strain (AID 157); conditions: S. cerevisiae mec2-1 strain, hits give high values
In short: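 Each compound was tested on mec2-1 yeast, a strain altered in DNA damage repair or cell cycle control. Growth inhibition is reported relative to vehicle.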

[6] = NCI Yeast Anticancer Drug Screen. Data for the rad14 strain (AID 159);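 note: 0% = growth of vehicle-treated control cultures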; conditions: S. cerevisiae rad14 strain growth inhibition, hits give high values
In short: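 Inhibition of growth is reported for a repair-deficient yeast mutant following compound treatment, calculated relative to cultures that received vehicle.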

[7] = NCI Yeast Anticancer Drug Screen. Data for the sgs1 mgt1 strain (AID 161);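 note: 0% = growth of cultures given vehicle only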; conditions: S. cerevisiae sgs1 mgt1 strain, hits give high values
In short: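 Read-out: growth inhibition vs vehicle controls. Cells: mutant yeast strain deficient in DNA damage repair.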

[8] = NCI Yeast Anticancer Drug Screen. Data for the CLN2oe strain (AID 163);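 note: 0% = growth of vehicle-only control cultures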; conditions: S. cerevisiae CLN2oe strain, hits give high values
In short: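 First, the altered yeast strain was treated with each compound; second, its growth was measured; finally, inhibition was derived by comparison with vehicle controls.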

[9] = NCI Yeast Anticancer Drug Screen. Data for the cln2 rad14 strain (AID 165);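 note: 0% = growth equal to vehicle treated cultures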; conditions: S. cerevisiae cln2 rad14 strain, hits give high values
In short: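 Test compounds were added to cln2 rad14 yeast cultures; inhibition of growth was then determined by comparison with vehicle treatment.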

[10] = NCI Yeast Anticancer Drug Screen. Data for the bub3 strain (AID 167); conditions: S. cerevisiae bub3 mutant strain, hits give high values
In short: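 Mutant yeast screening strain plus compound; vehicle-treated cultures serve as the 0% inhibition reference.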

[11] = NCI Yeast Anticancer Drug Screen. Data for the wt2 strain (AID 169); conditions: S. cerevisiae wt2 strain growth inhibition, hits give high values
In short: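 The panel's yeast strains carry defined changes in DNA repair or cell cycle genes. Each strain is grown with compound, and growth loss is scored relative to vehicle.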

[12] = NCI Yeast Anticancer Drug Screen. Data for the sgs1 strain (AID 173);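 note: 0% = growth of vehicle-only control cultures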; conditions: S. cerevisiae sgs1 mutant, hits give high values
In short: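 Vehicle-treated cultures served as reference for growth inhibition of a yeast strain altered in DNA damage repair or cell cycle control after compound exposure.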

[13] = NCI Yeast Anticancer Drug Screen. Data for the mlh1 rad18 strain (AID 175); conditions: S. cerevisiae mlh1 rad18 strain growth inhibition, hits give high values
In short: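 Inhibition values reflect reduced growth of mutant yeast versus vehicle-treated controls following compound exposure; the mutations affect DNA damage repair.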

[14] = NCI Yeast Anticancer Drug Screen. Data for the rad50EPP+ strain (AID 151);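 note: 0% = growth of vehicle-treated control cultures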; conditions: S. cerevisiae rad50 mutant strain, hits give high values
In short: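 Genetically defined yeast (rad50EPP+, DNA damage repair alteration) is grown with compound, and inhibition of growth is expressed relative to vehicle-treated controls.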

[15] = NCI Yeast Anticancer Drug Screen. Data for the mlh1 strain (AID 171);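 note: 0% = growth of vehicle-treated control cultures of the same strain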; conditions: S. cerevisiae mlh1 strain growth inhibition, hits give high values
In short: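 Inhibition values reflect reduced yeast growth in the presence of compound, referenced to vehicle controls, using a strain chosen for its alteration in DNA repair or cell cycle control.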

[16] = NCI Yeast Anticancer Drug Screen. Data for the rad18 strain (AID 177); conditions: S. cerevisiae rad18 mutant growth inhibition, hits give high values
In short: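 Steps: expose repair-mutant yeast to compound; measure growth; express as inhibition relative to vehicle control.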

[17] = at 5.0 µM (retest, dose inferred, filed as 0.5)
[18] = at 50.0 µM (retest, dose inferred, filed as 5.0)

O=C(CC(C(=O)O)N1CCOCC1)c1ccccc1 (stereo unspecified)
growth inhibition ([1]; at 1.2 µM): -1%
growth inhibition ([1]; at 3.7 µM): -2%
growth inhibition ([1]; at 11.0 µM): 0%
growth inhibition ([1]; at 33.0 µM): 32%
growth inhibition ([1]; at 100.0 µM): 73% (active)
growth inhibition ([2]; at 1.2 µM): -1%
growth inhibition ([2]; at 3.7 µM): -2%
growth inhibition ([2]; at 11.0 µM): 0%
growth inhibition ([2]; at 33.0 µM): 12%
growth inhibition ([2]; at 100.0 µM): 47%
growth inhibition ([3]; at 1.2 µM): -3%
growth inhibition ([3]; at 3.7 µM): -3%
growth inhibition ([3]; at 11.0 µM): 1%
growth inhibition ([3]; at 33.0 µM): 33%
growth inhibition ([3]; at 100.0 µM): 65%
growth inhibition ([4]; at 1.2 µM): -3%
growth inhibition ([4]; at 3.7 µM): 1%
growth inhibition [4, 17]: 13%
growth inhibition ([4]; at 11.0 µM): 2%
growth inhibition ([4]; at 33.0 µM): 36%
growth inhibition [4, 18]: 65%
growth inhibition ([4]; at 50.0 µM): 49%
growth inhibition ([4]; at 100.0 µM): 77% (active)
growth inhibition ([5]; at 1.2 µM): -6%
growth inhibition ([5]; at 3.7 µM): -11%
growth inhibition [5, 17]: -2%
growth inhibition ([5]; at 11.0 µM): 2%
growth inhibition ([5]; at 33.0 µM): 31%
growth inhibition [5, 18]: 41%
growth inhibition ([5]; at 50.0 µM): 12.4%
growth inhibition ([5]; at 100.0 µM): 66%
growth inhibition ([6]; at 1.2 µM): -3%
growth inhibition ([6]; at 3.7 µM): -5%
growth inhibition ([6]; at 11.0 µM): 0%
growth inhibition ([6]; at 33.0 µM): 3%
growth inhibition ([6]; at 100.0 µM): 29%
growth inhibition [7, 17]: -6%
growth inhibition [7, 18]: 54%
growth inhibition ([7]; at 50.0 µM): 3.3%
growth inhibition ([8]; at 1.2 µM): -4%
growth inhibition ([8]; at 3.7 µM): -9%
growth inhibition ([8]; at 11.0 µM): -10%
growth inhibition ([8]; at 33.0 µM): -2%
growth inhibition ([8]; at 100.0 µM): 22%
growth inhibition [9, 17]: 81% (active)
growth inhibition [9, 18]: 17%
growth inhibition ([9]; at 50.0 µM): -16.2%
growth inhibition ([10]; at 1.2 µM): -16%
growth inhibition ([10]; at 3.7 µM): -17%
growth inhibition [10, 17]: 98% (active)
growth inhibition ([10]; at 11.0 µM): -8%
growth inhibition ([10]; at 33.0 µM): 29%
growth inhibition [10, 18]: 60%
growth inhibition ([10]; at 50.0 µM): 21.3%
growth inhibition ([10]; at 100.0 µM): 68%
growth inhibition ([11]; at 1.2 µM): -4%
growth inhibition ([11]; at 3.7 µM): -3%
growth inhibition ([11]; at 11.0 µM): 0%
growth inhibition ([11]; at 33.0 µM): 31%
growth inhibition ([11]; at 100.0 µM): 71% (active)
growth inhibition ([12]; at 1.2 µM): 0%
growth inhibition ([12]; at 3.7 µM): 5%
growth inhibition ([12]; at 11.0 µM): 19%
growth inhibition ([12]; at 33.0 µM): 56%
growth inhibition ([12]; at 100.0 µM): 80% (active)
growth inhibition [13, 17]: 10%
growth inhibition [13, 18]: 47%
growth inhibition ([13]; at 50.0 µM): 47.9%

C/C=C/SC(=Nc1ccccc1)Nc1ccccc1
growth inhibition ([1]; at 1.2 µM): -3%
growth inhibition ([1]; at 3.7 µM): -5%
growth inhibition ([1]; at 11.0 µM): -6%
growth inhibition ([1]; at 33.0 µM): -6%
growth inhibition ([1]; at 100.0 µM): 99% (active)
growth inhibition ([14]; at 1.2 µM): 3%
growth inhibition ([14]; at 3.7 µM): 3%
growth inhibition ([14]; at 11.0 µM): 11%
growth inhibition ([14]; at 33.0 µM): 23%
growth inhibition ([14]; at 100.0 µM): 39%
growth inhibition ([3]; at 1.2 µM): -6%
growth inhibition ([3]; at 3.7 µM): -8%
growth inhibition ([3]; at 11.0 µM): -9%
growth inhibition ([3]; at 33.0 µM): -13%
growth inhibition ([3]; at 100.0 µM): 98% (active)
growth inhibition ([4]; at 1.2 µM): -5%
growth inhibition ([4]; at 3.7 µM): -7%
growth inhibition [4, 17]: -10%
growth inhibition ([4]; at 11.0 µM): -7%
growth inhibition ([4]; at 33.0 µM): -8%
growth inhibition [4, 18]: 78% (active)
growth inhibition ([4]; at 50.0 µM): 88% (active)
growth inhibition ([4]; at 100.0 µM): 98% (active)
growth inhibition ([5]; at 1.2 µM): -6%
growth inhibition ([5]; at 3.7 µM): -5%
growth inhibition [5, 17]: -9%
growth inhibition ([5]; at 11.0 µM): -9%
growth inhibition ([5]; at 33.0 µM): -8%
growth inhibition [5, 18]: 67%
growth inhibition ([5]; at 50.0 µM): 49.2%
growth inhibition ([5]; at 100.0 µM): 98% (active)
growth inhibition ([6]; at 1.2 µM): -4%
growth inhibition ([6]; at 3.7 µM): -4%
growth inhibition ([6]; at 11.0 µM): -5%
growth inhibition ([6]; at 33.0 µM): -4%
growth inhibition ([6]; at 100.0 µM): 99% (active)
growth inhibition [7, 17]: -5%
growth inhibition [7, 18]: 71% (active)
growth inhibition ([7]; at 50.0 µM): 90.8% (active)
growth inhibition ([8]; at 1.2 µM): -9%
growth inhibition ([8]; at 3.7 µM): -18%
growth inhibition ([8]; at 11.0 µM): -15%
growth inhibition ([8]; at 33.0 µM): -24%
growth inhibition ([8]; at 100.0 µM): 97% (active)
growth inhibition [9, 17]: 2%
growth inhibition [9, 18]: 33%
growth inhibition ([9]; at 50.0 µM): 2.3%
growth inhibition ([10]; at 1.2 µM): 10%
growth inhibition ([10]; at 3.7 µM): 8%
growth inhibition [10, 17]: 10%
growth inhibition ([10]; at 11.0 µM): 7%
growth inhibition ([10]; at 33.0 µM): -12%
growth inhibition [10, 18]: 36%
growth inhibition ([10]; at 50.0 µM): 92.5% (active)
growth inhibition ([10]; at 100.0 µM): 98% (active)
growth inhibition ([11]; at 1.2 µM): -3%
growth inhibition ([11]; at 3.7 µM): -3%
growth inhibition ([11]; at 11.0 µM): -7%
growth inhibition ([11]; at 33.0 µM): -9%
growth inhibition ([11]; at 100.0 µM): 98% (active)
growth inhibition ([15]; at 1.2 µM): -4%
growth inhibition ([15]; at 3.7 µM): -3%
growth inhibition ([15]; at 11.0 µM): -6%
growth inhibition ([15]; at 33.0 µM): -5%
growth inhibition ([15]; at 100.0 µM): 98% (active)
growth inhibition ([12]; at 1.2 µM): -4%
growth inhibition ([12]; at 3.7 µM): -5%
growth inhibition ([12]; at 11.0 µM): -7%
growth inhibition ([12]; at 33.0 µM): -3%
growth inhibition ([12]; at 100.0 µM): 98% (active)
growth inhibition [13, 17]: -10%
growth inhibition [13, 18]: 70% (active)
growth inhibition ([13]; at 50.0 µM): 66.3%
growth inhibition ([16]; at 1.2 µM): -2%
growth inhibition ([16]; at 3.7 µM): -5%
growth inhibition ([16]; at 11.0 µM): -8%
growth inhibition ([16]; at 33.0 µM): -9%
growth inhibition ([16]; at 100.0 µM): 98% (active)

CCCC(=O)Oc1ccc(/C=N/NC(N)=S)nc1
growth inhibition ([1]; at 1.2 µM): 5%
growth inhibition ([1]; at 3.7 µM): -9%
growth inhibition ([1]; at 11.0 µM): -1%
growth inhibition ([1]; at 33.0 µM): 8%
growth inhibition ([1]; at 100.0 µM): 4%
growth inhibition ([2]; at 1.2 µM): 1%
growth inhibition ([2]; at 3.7 µM): -19%
growth inhibition ([2]; at 11.0 µM): 1%
growth inhibition ([2]; at 33.0 µM): -19%
growth inhibition ([2]; at 100.0 µM): -24%
growth inhibition ([3]; at 1.2 µM): -1%
growth inhibition ([3]; at 3.7 µM): -5%
growth inhibition ([3]; at 11.0 µM): -2%
growth inhibition ([3]; at 33.0 µM): -6%
growth inhibition ([3]; at 100.0 µM): -14%
growth inhibition ([4]; at 1.2 µM): -9%
growth inhibition ([4]; at 3.7 µM): -16%
growth inhibition [4, 17]: -3%
growth inhibition ([4]; at 11.0 µM): -17%
growth inhibition ([4]; at 33.0 µM): -7%
growth inhibition [4, 18]: 14%
growth inhibition ([4]; at 50.0 µM): 15%
growth inhibition ([4]; at 100.0 µM): 4%
growth inhibition ([5]; at 1.2 µM): -3%
growth inhibition ([5]; at 3.7 µM): -2%
growth inhibition [5, 17]: -2%
growth inhibition ([5]; at 11.0 µM): -4%
growth inhibition ([5]; at 33.0 µM): -2%
growth inhibition [5, 18]: 89% (active)
growth inhibition ([5]; at 50.0 µM): 75.2% (active)
